Measurements reported in PubChem BioAssay AID1159580 (chemical genetic matrix, 2015).
Screen size: about 5,500 compounds; about 2,000 (36%) were called active. Not shown: some 18% with an inconclusive outcome. The list shows a part of the results. Unmarked numbers belong to inactive results. Rule as the data show it: active = normalized growth mostly below about 0.91 (no sharp cut-off); inconclusive = no clear call, values can overlap the other calls; inactive = mostly above about 0.92.

Assay: chemical genetic growth profiling, strain panel (AID 1159580);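 also: tested at 20 µM; growth read once vehicle control cultures reached saturation at 30 °C; 1 = growth at the plate median or of vehicle wells; lower values mean less growth of the strain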
Settings: S. cerevisiae deletion strains, growth OD

With `COP(=S)(OC)Oc1ccc(SC)c(C)c1` the normalized growth (locus YAL013W, strain DEP1, hits give low values) was 1, the normalized growth (locus YAL021C, strain ccr4, hits give low values) was 1.07 and the normalized growth (locus YAL026C, strain drs2, hits give low values) was 0.984. The normalized growth (locus YAL030W, strain snc1, hits give low values) was 1, the normalized growth (locus YBL061C, strain skt5, hits give low values) was 0.981 and the normalized growth (locus YBR009C, strain hhf1, hits give low values) was 0.904 (active). The normalized growth (locus YBR021W, strain FUR4, hits give low values) was 0.98, the normalized growth (locus YBR023C, strain chs3, hits give low values) was 0.973 and the normalized growth (locus YBR171W, strain sec66, hits give low values) was 0.992. It also gave a normalized growth (locus YBR229C, strain ROT2, hits give low values) of 1.02, a normalized growth (locus YBR231C, strain swc5, hits give low values) of 1.03 and a normalized growth (locus YBR279W, strain paf1, hits give low values) of 1.01. The normalized growth (locus YCL011C, strain gbp2, hits give low values) was 0.955, the normalized growth (locus YCL016C, strain dcc1, hits give low values) was 0.954 and the normalized growth (locus YCL029C, strain bik1, hits give low values) was 0.988. The normalized growth (locus YCL069W, strain vba3, hits give low values) was 0.981, the normalized growth (locus YCR088W, strain abp1, hits give low values) was 1 and the normalized growth (locus YDL005C, strain med2, hits give low values) was 1.01. For the same compound, the normalized growth (locus YDL035C, strain GPR1, hits give low values) was 1.01, the normalized growth (locus YDL040C, strain nat1, hits give low values) was 1 and the normalized growth (locus YDL074C, strain BRE1, hits give low values) was 1.01. The normalized growth (locus YDL101C, strain DUN1, hits give low values) was 1.03, the normalized growth (locus YDL134C, strain PPH21, hits give low values) was 1.02 and the normalized growth (locus YDL185W, strain tfp1, hits give low values) was 0.986. It also gave a normalized growth (locus YDL192W, strain arf1, hits give low values) of 0.989, a normalized growth (locus YDR001C, strain nth1, hits give low values) of 0.999 and a normalized growth (locus YDR069C, strain doa4, hits give low values) of 1.02. It also gave a normalized growth (locus YDR101C, strain arx1, hits give low values) of 0.988, a normalized growth (locus YDR137W, strain rgp1, hits give low values) of 0.94 and a normalized growth (locus YDR150W, strain NUM1, hits give low values) of 1.02. The normalized growth (locus YDR159W, strain sac3, hits give low values) was 0.919, the normalized growth (locus YDR162C, strain NBP2, hits give low values) was 1.01 and the normalized growth (locus YDR195W, strain ref2) was 1.2 [resistant] (active). For the same compound, the normalized growth (locus YDR297W, strain sur2, hits give low values) was 1.01, the normalized growth (locus YDR318W, strain mcm21, hits give low values) was 0.99 and the normalized growth (locus YDR334W, strain swr1, hits give low values) was 1.01. For the same compound, the normalized growth (locus YDR335W, strain msn5, hits give low values) was 1.01, the normalized growth (locus YDR388W, hits give low values) was 0.991 and the normalized growth (locus YDR392W, strain spt3, hits give low values) was 0.766. The normalized growth (locus YDR502C, strain sam2, hits give low values) was 1, the normalized growth (locus YEL003W, strain gim4, hits give low values) was 1 and the normalized growth (locus YEL037C, strain rad23, hits give low values) was 1. For the same compound, the normalized growth (locus YEL061C, strain CIN8 (second series), hits give low values) was 1, the normalized growth (locus YEL061C, strain CIN8, hits give low values) was 1.01 and the normalized growth (locus YER015W, strain faa2, hits give low values) was 0.995. The normalized growth (locus YER016W, strain bim1, hits give low values) was 0.978, the normalized growth (locus YER110C, hits give low values) was 0.986 and the normalized growth (locus YER111C, strain swi4, hits give low values) was 1.01. For the same compound, the normalized growth (locus YER155C, strain BEM2 (second series), hits give low values) was 0.951, the normalized growth (locus YER155C, strain BEM2, hits give low values) was 1.02 and the normalized growth (locus YER167W, strain BCK2, hits give low values) was 1. It also gave a normalized growth (locus YFR010W, strain ubp6, hits give low values) of 1.03, a normalized growth (locus YGL078C, strain dbp3, hits give low values) of 0.981 and a normalized growth (locus YGL086W, strain mad1, hits give low values) of 0.991. For the same compound, the normalized growth (locus YGL167C, strain pmr1, hits give low values) was 0.993, the normalized growth (locus YGL173C, strain kem1, hits give low values) was 0.988 and the normalized growth (locus YGL227W, strain vid30, hits give low values) was 1.01. The normalized growth (locus YGL240W, strain doc1, hits give low values) was 0.989, the normalized growth (locus YGL248W, strain PDE1, hits give low values) was 1.03 and the normalized growth (locus YGL253W, strain hxk2, hits give low values) was 0.955. The normalized growth (locus YGR078C, strain PAC10, hits give low values) was 0.999, the normalized growth (locus YGR135W, strain pre9, hits give low values) was 0.987 and the normalized growth (locus YGR229C, strain SMI1, hits give low values) was 0.984. It also gave a normalized growth (locus YGR252W, strain gcn5, hits give low values) of 0.922, a normalized growth (locus YHR013C, strain ard1, hits give low values) of 1.02 and a normalized growth (locus YHR027C, strain rpn1, hits give low values) of 0.998. It also gave a normalized growth (locus YHR030C, strain SLT2, hits give low values) of 1.02, a normalized growth (locus YHR079C, strain IRE1 (second series), hits give low values) of 0.99 and a normalized growth (locus YHR094C, strain hxt1, hits give low values) of 0.984. It also gave a normalized growth (locus YHR129C, strain ARP1, hits give low values) of 1.01, a normalized growth (locus YHR142W, strain chs7, hits give low values) of 0.912 and a normalized growth (locus YHR200W, strain rpn10, hits give low values) of 0.977. For the same compound, the normalized growth (locus YIL066C, strain RNR3, hits give low values) was 1, the normalized growth (locus YIL073C, strain SPO22, hits give low values) was 0.954 and the normalized growth (locus YIL125W, strain kgd1, hits give low values) was 0.996. For the same compound, the normalized growth (locus YIR030C, strain dcg1, hits give low values) was 0.988, the normalized growth (locus YJL092W, strain hpr5, hits give low values) was 0.992 and the normalized growth (locus YJL095W, strain BCK1 (second series), hits give low values) was 0.97. The normalized growth (locus YJL095W, strain BCK1, hits give low values) was 0.983, the normalized growth (locus YJL115W, strain asf1, hits give low values) was 1.02 and the normalized growth (locus YJL129C, strain trk1, hits give low values) was 0.958. For the same compound, the normalized growth (locus YJL134W, strain LCB3, hits give low values) was 1.02, the normalized growth (locus YJL154C, strain vps35, hits give low values) was 1.01 and the normalized growth (locus YJL164C, strain tpk1, hits give low values) was 0.935. The normalized growth (locus YJL166W, strain qcr8, hits give low values) was 0.974, the normalized growth (locus YJL168C, strain set2, hits give low values) was 0.991 and the normalized growth (locus YJL187C, strain SWE1 (second series), hits give low values) was 1.01. For the same compound, the normalized growth (locus YJR043C, strain POL32, hits give low values) was 1.
